Bioassay records deposited in PubChem by National Center for Advancing Translational Sciences (NCATS).
In the library only some 7.9% were active in any assay of this set; here they are far more common.
HCMV antiviral: qHTS Assay for inhibitors of the human cytomegalovirus (HCMV) | hit rate 4.5% among 410,000 | activity change, negative = inhibition, % at 57.5 µM | HFF cells, HCMV-luciferase reporter, 72 h; stronger effect = lower value; in the data active = activity change below about -60%; inconclusive = no clear call, values can overlap the other calls; inactive = above about -39%
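Human foreskin fibroblasts infected with luciferase-reporter HCMV at MOI 1 PFU/cell, compounds at two doses. Luciferase measured 72 h post infection; normalized to buffer-only basal and Salinomycin (10uM) controls.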
HCV inhibitor: qHTS Assay for Inhibitors of Hepatitis C Virus (HCV). Huh7.5.1 HCVcc-Cre infection, luciferase reporter, 44 h. Potency, µM (series often up to 41.8 µM), actives largely listed as inhibitors. hit rate 3.4% among 340,000. AID 651820, 2012; active = well fitted inhibition curve with a large enough effect; inconclusive = small, poorly fitted or top-dose-only effect, or another doubt; inactive = no such curve, though single readings can be large or run the other way
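Reporter virus HCVcc-Cre (~0.5 moi) infects cells exposed to compound; seeding density 1,000 cells/well with 4 h settling beforehand. Luminescence, 15 sec read, taken 44 h post-infection following a 15 min RT substrate incubation.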
Marburg entry inh: qHTS for inhibitors of binding or entry into cells for Marburg Virus; Marburg virus pseudotyped entry inhibition, cell reporter; Potency, µM (series often up to 37.8 µM), most hits filed as inhibitors; hit rate 1.8% among 300,000; AID 540276, 2011; calls by dose curve; tested in HEK293 cells
FMDV antiviral: High Throughput Screening for Foot and Mouth Disease Virus Antivirals; FMDV antiviral cell-based qHTS; Potency, µM (highest dose often 57.9 µM), hits mostly inhibitors; hit rate 1.2% among 410,000; AID 1159524, 2015; calls by dose curve; tested in HEK293T cells; also: read-out not given here; nearly all actives have a fitted effect of over 45% in size
LASV entry inh: qHTS for Inhibitors of binding or entry into cells for Lassa Virus; Lassa virus pseudotype entry inhibition, cell reporter; Potency, µM (titrated, usually from 37.9 µM), most hits filed as inhibitors; hit rate 1.2% among 300,000; AID 540256, 2011; calls by dose curve; tested in HEK293 cells; also: nearly all actives have a fitted effect of over 50% in size
Large screens that a line does not name were inactive.

COc1ccc(C(=O)Nc2ccccc2N2CCN(C(=O)c3ccccc3)CC2)cc1Br	HCV inhibitor 10µM, Marburg entry inh inconclusive, LASV entry inh inconclusive
C=CCSc1nnc(C2CCCN(Cc3ccccc3O)C2)n1C (centres undefined)	none (no result: HCMV antiviral, HCV inhibitor, Marburg entry inh, LASV entry inh)
CCN1C(=O)NC(c2cccs2)C(C(=O)OC)=C1C (centres undefined)	none (no result: HCMV antiviral, HCV inhibitor, FMDV antiviral, LASV entry inh)
CCCS(=O)(=O)NCc1c(C)ncc2c1CCN(C(=O)/C=C/c1ccc(F)cc1F)C2	none (no result: HCMV antiviral, HCV inhibitor, Marburg entry inh, LASV entry inh)
O=C(NCCN1CCOCC1)c1ccc(Cl)c(S(=O)(=O)N2CCCCCC2)c1	none
Cc1ccc(Nc2nc(-c3ccc(S(=O)(=O)N4CCCC4)cc3)cs2)cc1C	HCV inhibitor 3.98µM, Marburg entry inh inconclusive, FMDV antiviral inconclusive, LASV entry inh inconclusive (no result: HCMV antiviral)
O=C(c1ccc(S(=O)(=O)c2cccc(Cl)c2)c([N+](=O)[O-])c1)N1CCN(c2ccccn2)CC1	HCMV antiviral -78, HCV inhibitor inconclusive, Marburg entry inh 7.1µM, FMDV antiviral 16µM, LASV entry inh inconclusive
O=C(CCc1nc(-c2cccs2)no1)NCc1ccc(F)cc1Cl	HCMV antiviral -62.9 (no result: Marburg entry inh, LASV entry inh)
COc1ccc(C(=O)C2CCCN(Cc3cnc(C)s3)C2)c(OC)c1 (centres undefined)	HCMV antiviral inconclusive, HCV inhibitor inconclusive, FMDV antiviral inconclusive, LASV entry inh inconclusive
Cc1nc(C)c(-c2ccc(SCC(=O)Nc3cccc(Cl)c3)nn2)s1	HCV inhibitor 10µM, FMDV antiviral inconclusive
COC(=O)c1ccc(Sc2nnnn2-c2ccccc2)c([N+](=O)[O-])c1	Marburg entry inh inconclusive, FMDV antiviral 20µM, LASV entry inh inconclusive
CCOC(=O)N1CCN(CC(=O)Nc2ccc(Oc3ccccc3)cc2)CC1	FMDV antiviral inconclusive, LASV entry inh 0.56µM
OC(c1cccc(Cl)c1)c1nc(-c2ccc(Cl)cc2)cs1 (centres undefined)	HCMV antiviral inconclusive (no result: HCV inhibitor, Marburg entry inh, LASV entry inh)
CC(C)C[C@H](CN)CC(=O)O	none (no result: HCMV antiviral, HCV inhibitor, Marburg entry inh, LASV entry inh)
CCOC(=O)COn1c(=O)c(-c2ccc(OC)cc2)[n+]([O-])c2ccccc21	HCMV antiviral -61, LASV entry inh inconclusive
CN(C)C(=O)CN1C(=O)NC2(CCCc3ccccc32)C1=O (centres undefined)	Marburg entry inh inconclusive, LASV entry inh inconclusive
COC(=O)[C@@]12C[C@@H](CC(=O)N3CCN(C(=O)C4CC4)CC3)C(=O)N(Cc3ccc4c(c3)OCO4)C1=CCC(C)(C)C2	none (no result: HCV inhibitor, Marburg entry inh, LASV entry inh)
N#Cc1cccc(N=Cc2c(O)ccc3ccccc23)c1	HCMV antiviral -61
Nc1ccn(C2OC(CO)C(O)C2F)c(=O)n1 (centres undefined)	HCMV antiviral -82 (no result: HCV inhibitor, Marburg entry inh, LASV entry inh)
COc1cccc(-c2cn3nc(C)c(C)nc3n2)c1	Marburg entry inh inconclusive, LASV entry inh inconclusive
Nc1ncnc2c1ncn2[C@@H]1O[C@H](CNCc2ccc(-c3cc(C(F)(F)F)ccc3Cl)o2)[C@@H](O)[C@H]1O	HCV inhibitor 35µM (no result: Marburg entry inh, LASV entry inh)
COc1ccccc1NS(=O)(=O)c1cccc(NC(=O)Cc2cccs2)c1	HCV inhibitor inconclusive, LASV entry inh 16µM
CCOC(=O)Nc1ccc2c(c1)N(C(=O)CN(CC)CC)c1ccccc1CC2	none
Cc1c(Cl)cccc1NC(=O)Cn1c(CCC(=O)O)ccc1-c1ccccc1	none (no result: Marburg entry inh, LASV entry inh)
Cc1ccc2ccc3cccnc3c2n1	HCMV antiviral -77.8, HCV inhibitor inconclusive, Marburg entry inh inconclusive, LASV entry inh inconclusive
CC(=O)O[C@H]1[C@@H](O)[C@H](O)[C@H](Oc2c(O)c(C)c3c4c2[C@@H](C)CC[C@@H]4[C@@H](C)C[C@H]3C=C(C)C)O[C@H]1C	HCMV antiviral -97, HCV inhibitor inconclusive (no result: Marburg entry inh, LASV entry inh)
N#Cc1ccc(NC(=O)Nc2cccc(C#N)c2)cc1	HCV inhibitor 10µM, FMDV antiviral inconclusive (no result: Marburg entry inh, LASV entry inh)
CCOc1ccccc1NC(=O)CSc1nccn1-c1ccc(Cl)cc1	HCMV antiviral -72.4 (no result: HCV inhibitor, Marburg entry inh)
CN1c2ccccc2[C@@]2(O)C(=O)[C@@]1(C)[C@@H]1c3ccccc3C[C@H]12	none (no result: HCMV antiviral, HCV inhibitor, FMDV antiviral, LASV entry inh)
Cc1ccc(-c2cc(Cc3ccccc3)c(=O)[nH]n2)cc1	LASV entry inh 2.51µM
NC(=O)c1c(-c2ccc(Cl)cc2Cl)csc1NC(=O)Cc1ccccc1	HCMV antiviral -65, HCV inhibitor inconclusive, Marburg entry inh inconclusive, FMDV antiviral inconclusive
O=C(O)[C@@H]1CSCN1S(=O)(=O)c1cccc2nsnc12	none (no result: HCMV antiviral, HCV inhibitor, FMDV antiviral, LASV entry inh)
N#C/C(=C(/O)CCl)c1nc2c(s1)CCc1ccccc1-2	HCV inhibitor inconclusive, FMDV antiviral 25µM
CCNC(=O)c1cc(NC(=O)COC)cc2nc(-c3ccncc3)n(C)c12	none (no result: HCMV antiviral, HCV inhibitor, Marburg entry inh, LASV entry inh)
Cn1nnnc1Sc1ncnc2scc(-c3ccc(Br)cc3)c12	HCMV antiviral -98, FMDV antiviral 18µM (no result: HCV inhibitor, Marburg entry inh, LASV entry inh)
O=C1NC(=S)NC(=O)C1=Cc1ccccc1C(=O)O	none
O=C(CC(C(=O)c1ccccc1)c1ccccc1)c1ccccc1 (centres undefined)	Marburg entry inh inconclusive, LASV entry inh inconclusive
CC(C)CN1C(=O)N(C)C(=O)C2N=CN=C21 (centres undefined)	none (no result: HCMV antiviral, HCV inhibitor, FMDV antiviral, LASV entry inh)
O=C(c1ccc(Cl)cc1)C1CCCN(Cc2cccn2-c2ccccn2)C1 (centres undefined)	Marburg entry inh 3.98µM, LASV entry inh inconclusive
Cc1cc(C(=O)N/N=C/c2ccccc2)c(C)o1	Marburg entry inh inconclusive
CCOC(=O)[C@]12Cc3c(cc(OC)c(OC)c3OC)[C@H]1N(C(C)C)C(=O)c1ccccc12	HCMV antiviral -100, FMDV antiviral inconclusive (no result: HCV inhibitor, Marburg entry inh, LASV entry inh)
COc1ccc2cc3c(N)nn(C(=O)c4ccc(Cl)c([N+](=O)[O-])c4)c3nc2c1	HCMV antiviral -91, Marburg entry inh inconclusive
O=C(CN1CCN(C(=O)c2cncn2-c2ccccc2)CC1)Nc1ccccc1Cl	none
CCC(=NCc1ccco1)c1c(O)n(-c2ccc(OC)cc2)c(=O)[nH]c1=O	LASV entry inh 1.6µM
COc1ccc(N2CCN(C(=O)CCS(=O)(=O)c3ccc(OC)cc3)CC2)cc1	none (no result: Marburg entry inh, LASV entry inh)
CCOc1ccc(NC(=O)C2CCCN(c3nn4cc(-c5ccc(OC)cc5)nc4s3)C2)cc1 (centres undefined)	HCMV antiviral active (no result: HCV inhibitor, Marburg entry inh)
CN(C)CCCNc1cc(-c2ccccc2)nc2cc(-c3cccc(F)c3)nn12	HCV inhibitor inconclusive (no result: Marburg entry inh, LASV entry inh)
C1CCC(C2C3=C(NC4NCNN42)C2=C(CCCC2)CCC3)CC1 (centres undefined)	none (no result: HCMV antiviral, HCV inhibitor, FMDV antiviral, LASV entry inh)
CN1CCN(c2ccc(NC(=O)N3CCc4ccccc43)cc2)CC1	HCMV antiviral -78, Marburg entry inh inconclusive, FMDV antiviral 18µM
Cc1ccc(OCC(=O)NNc2c3ccccc3nc3ccccc23)cc1	HCMV antiviral -95.0, HCV inhibitor 1µM, Marburg entry inh inconclusive, FMDV antiviral inconclusive, LASV entry inh inconclusive
C[C@H](CCC(=O)O)C1CC[C@H]2C3CC[C@@H]4C[C@H](O)CC[C@]4(C)C3C[C@H](O)[C@]12C (some centres undefined)	none (no result: HCMV antiviral, HCV inhibitor, Marburg entry inh, LASV entry inh)
Cc1ccc(Nc2nc(-c3sc(N)nc3C)cs2)cc1	none (no result: Marburg entry inh, LASV entry inh)
